# In ChEMBL document CHEMBL3988442, “University of Dundee, Small-Polar-MMV Screening Library” (2021):
# In all, about 69,000 compounds went through this assay and about 1,000 (1.4%) showed an effect of 50% or more. The sample as a whole holds a higher share of strong results than the screen did.
# Test system: Leishmania donovani
# Test: Leishmania intramacrophage assay
# Format: functional, organism-based
# Parameters: scale not given: in the data most compounds retested in dose-response had high values
smiles,measurement,setting,value
COc1ccc(C(=O)N2CCCC2c2cnn(C)c2)cn1 (stereo not given),Percent Effect,30 µM,3.221%
CN(Cc1ccco1)Cc1ccccc1CNC(=O)c1cnccn1,Percent Effect,"30.3 µM, […]",16.56%
CC(C)N(CCO)C(=O)c1cc(COc2ccc3c(c2)CCCC3)on1,Percent Effect,"30.3 µM, […]",15.58%
O=C(NCCc1cccnc1)C1CCCN(Cc2ccco2)C1 (stereo not given),Percent Effect,"30.3 µM, […]",-19.49%
Cc1cnccc1NCCNC(=O)C1CCCN(Cc2ccco2)C1 (stereo not given),Percent Effect,"30.3 µM, […]",54.03%
O=C(NCCCc1ccncc1)C1CCCN(Cc2ccco2)C1 (stereo not given),Percent Effect,"30 µM, 30.03 µM",28.63%
CCN(C)c1ncnc2c1CCN(C(=O)c1cnccn1)CC2.O=C(O)C(F)(F)F,Percent Effect,"30.3 µM, […]",16.93%
Cc1ncoc1C(=O)N1C[C@H]2CCC[C@@]2(COCC2CCOCC2)C1,Percent Effect,"30 µM, 30.03 µM",24.66%
CN1C(=O)CCCC12CCCN(C(=O)c1cccc(C(F)(F)F)c1)C2 (stereo not given),Percent Effect,"30.3 µM, […]",25.18%
CN(C)CCNCC1CCOC(C)(C)C1 (stereo not given),Percent Effect,"30.3 µM, […]",-2.235%
CC(CCc1ccccc1)NC(=O)CNCCCN(C)C.O=C(O)C(=O)O (stereo not given),Percent Effect,"30.3 µM, […]",-24.91%
CN(C)CCCNCCC(Cc1ccccc1)C1CCOC(C)(C)C1.O=C(O)C(=O)O (stereo not given),Percent Effect,"30.3 µM, […]",91.79%
CN(C)CCCNC(=O)C(c1cccc(F)c1)N(C)C (stereo not given),Percent Effect,"30.3 µM, […]",17.93%
CN(C)CCNCCC(Cc1ccccc1)C1CCOC(C)(C)C1.O=C(O)C(=O)O (stereo not given),Percent Effect,"30.3 µM, […]",11.95%
CN(C)CCCNCC1CCOC(C)(C)C1 (stereo not given),Percent Effect,"30.3 µM, […]",10.54%
CN(C)CCNCCC(c1ccccc1)C1CCOC(C)(C)C1.O=C(O)C(=O)O (stereo not given),Percent Effect,"30.3 µM, […]",94.59%
CCN(CC)CCNCC1CCOC(C)(C)C1 (stereo not given),Percent Effect,"30.3 µM, […]",12.8%
CN(C)CCCNCCC(c1ccccc1)C1CCOC(C)(C)C1.O=C(O)C(=O)O (stereo not given),Percent Effect,"30.3 µM, […]",97.24%
C[C@@H]1CN(C(=O)C2CCS(=O)(=O)CC2)C[C@@]1(O)C1CC1,Percent Effect,"30.3 µM, […]",-11.49%
Cc1nc(C)n(CC2CCCCN2CCCO)n1 (stereo not given),Percent Effect,"30.3 µM, […]",-18.17%
CC(=O)Nc1cc2c(cc1C)OCO2,Percent Effect,"30.3 µM, […]",3.338%
Cc1ccc(F)cc1NS(=O)(=O)c1cc2c(c(C(=O)O)c1)OCCO2,Percent Effect,30 µM,10.19%
CN1CCO[C@@H]2CN(C(=O)NCc3ccccc3)CC[C@@H]2C1.O=C(O)C(F)(F)F,Percent Effect,"30.3 µM, […]",14.01%
O=C(N1CCCC1)N1C[C@H]2CCC[C@@]2(COCc2ccccn2)C1.O=C(O)C(F)(F)F,Percent Effect,"30.3 µM, […]",12.71%
Cc1ccc(CN2CC[C@@H]3OCCN(Cc4ccncc4)[C@H]3CC2)s1.O=C(O)C(F)(F)F.O=C(O)C(F)(F)F.O=C(O)C(F)(F)F,Percent Effect,"30.3 µM, […]",-14.43%
CS(=O)(=O)NCCCNC(=O)NCc1ccccc1,Percent Effect,30 µM,13.69%
CN(C)CC(=O)N1CC2(CCN(C(=O)Nc3ccccc3)C2)C1.O=C(O)C(F)(F)F,Percent Effect,"30.3 µM, […]",27.48%
Cc1nnc([C@]23COC[C@H]2CN(Cc2cnn(C)c2)C3)o1.O=C(O)C(F)(F)F,Percent Effect,"30.3 µM, […]",10.4%
COc1ccc(CNCC2CCN(CC(C)O)CC2)c2ccccc12 (stereo not given),Percent Effect,"30 µM, 30.03 µM",95.94%
Cc1noc(C)c1CNCC1CCN(CC(O)c2ccccc2)CC1 (stereo not given),Percent Effect,"30 µM, 30.03 µM",48.93%
COc1cccc(CNCC2CCN(CC(C)O)CC2)c1OC (stereo not given),Percent Effect,30 µM,-4.893%
Cc1ncccc1CNCC1CCN(CC(O)c2ccccc2)CC1 (stereo not given),Percent Effect,"30 µM, 30.03 µM",43.15%
CC(O)CN1CCC(CNCc2ccccc2Cl)CC1 (stereo not given),Percent Effect,30 µM,7.148%
CC(O)CN1CCC(CNCc2ccccc2F)CC1 (stereo not given),Percent Effect,30 µM,14.91%
CCOc1ccccc1CNCC1CCN(CC(C)O)CC1 (stereo not given),Percent Effect,30 µM,14.79%
CC(O)CN1CCC(CNCc2ccccc2Br)CC1 (stereo not given),Percent Effect,"30 µM, 30.03 µM",58.06%
Cc1ccc(CNCC2CCN(CC(O)c3ccccc3)CC2)o1 (stereo not given),Percent Effect,30 µM,53.67%
CCOc1ccc(NC(=O)N2CCNC(=O)C2)c(C(F)(F)F)c1,Percent Effect,"30.3 µM, […]",-5.154%
c1ccc(OCCCN2CCOC(CNc3cccnn3)C2)cc1 (stereo not given),Percent Effect,30 µM,30.1%
CCc1nnc(CN(C)C(=O)C(CC)n2c(CC)nc3ccccc32)o1 (stereo not given),Percent Effect,"30.3 µM, […]",37.19%
CC(=O)N1CC(=O)N(c2cnn(C)c2)CC12CCN(Cc1ccco1)C2 (stereo not given),Percent Effect,"30.3 µM, […]",8.312%
CC(c1nc(C(C)(C)C)no1)N1CCN(C(=O)CN2CCOCC2)CC1 (stereo not given),Percent Effect,"30.3 µM, […]",24.72%
CSC(C)(C)CNC(=O)NC1CCC1,Percent Effect,"30.3 µM, […]",-4.731%
CCc1ccccc1NC(=O)NCc1nnc(SC)n1C,Percent Effect,"30.3 µM, […]",23.33%
CSc1nnc(CNC(=O)Nc2ccccc2F)n1C,Percent Effect,"30.3 µM, […]",17.43%
COc1ccccc1NC(=O)NCc1nnc(SC)n1C,Percent Effect,"30.3 µM, […]",56.86%
O=C(c1cnc2ccc(Cl)cc2c1NCc1ccco1)N1CCCCC1,Percent Effect,"30.3 µM, […]",-0.01015%
Cc1nc(C)n(CC2CCCCN2CCOc2ccc(C#N)cc2)n1 (stereo not given),Percent Effect,30 µM,19.26%
COC(=O)NC1(C(=O)Nc2ccc(-c3ncc[nH]3)cc2)CCCC1,Percent Effect,"30.3 µM, […]",26.54%
CCc1noc(C2CCCCN2C(=O)c2cc(C)oc2C)n1 (stereo not given),Percent Effect,"30.3 µM, […]",-92.24%
